Holding throughout (test): NCI-60 one-dose screen, 48 h (100 = growth as untreated, 0 = no growth, -100 = all killed)
Details in all cases: 10 µM

For test [1], the system named is T-47D breast.
Test [2] deals with BT-549 breast.
For test [3], the system named is MDA-MB-435 melanoma.
In test [4] the test system is SW-620 colon.
The test system of test [5] is MCF7 breast.
In test [6] the test system is HCT-116 colon.
Test [7] has as its system HCC-2998 colon.
Test [8] deals with KM12 colon.

Compounds without any hit were thinned out: in the full panel of roughly 83,000, 20% have a hit.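 Negative percent growth values reflect cell death: -40 means 40% of the cells present at the start died, and -100 means all died.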 A number with no mark means an inactive call. The source made the active and inactive calls. The calls were made as follows: active = growth percent below 10; inactive = the rest.

Consider `COc1ccccc1-n1c(-c2csc(NC(C)=O)n2)n[nH]c1=S`, for which the growth in test [1] was 104%; in test [2] it was 94.7%; in test [3] it was 85.3%; in test [4], 105%; in test [5] it was 97.5%; in test [6], 100%. For the same compound, the growth in test [7] was 101%; in test [8], 104%.
As to `COc1ccc(C(c2ccc(OCCN(C)C)cc2)c2cc3ccccc3c3ccccc23)cc1` (stereo not given), the growth is 21.8% in test [1]; 93% in test [2]; -25.4% (active) in test [3]; -46.6% (active) in test [4]; 2.13% (active) in test [5]; -75% (active) in test [6]. The figures for the growth in test [7] and in test [8] were -19.7% (active) and 19.3%, respectively.
As to `CC(C)(C)OC(=O)N1CCc2c(sc3ncnc(N/N=C/c4cccc(Br)c4)c23)C1`, the growth in test [1] was 20.2%; in test [2] it was 79.4%; in test [3], 34.3%; in test [4], 41.1%; in test [5], 5.3% (active); in test [6], 29.6%. Moreover, the growth in test [7] was 42.6%; in test [8], 62.3%.
Turning to `COc1ccc(-c2nn(-c3cccc(Cl)c3)cc2C=C(C#N)C#N)cc1`, the growth in test [1] was 21.1%; in test [2], -34.8% (active); in test [3], -68.5% (active); in test [4], -2.25% (active); in test [5], -11.6% (active); in test [6], -40.9% (active). The growth was 8.75% (active) in test [7] and 4.48% (active) in test [8].
Turning to `COc1ccc(Cc2cnc(N)nc2N)cc1OC`, the growth was 101% in test [1]; 106% in test [2]; 107% in test [3]; 98.7% in test [4]; 100% in test [5]; 99.8% in test [6]. Moreover, the growth in test [7] is 105%; in test [8], 110%.
`NS(=O)(=O)c1ccc(Br)cc1`: the growth is 84.7% in test [1]; 87.6% in test [2]; 105% in test [3]; 112% in test [4]; 94% in test [5]; 81.4% in test [6]. In addition, the growth in test [7] was 108%; in test [8], 99.5%.
`O=C(N/N=C/c1ccc(Cl)cc1)c1ccc(Cc2n[nH]c(=O)c3cccnc23)cc1`: the growth in test [1] is 99.4%; in test [2], 100%; in test [3], 95.5%; in test [4] it was 113%; in test [5] it was 95.8%; in test [6] it was 94.5%. Besides, the results for the growth in test [7] and in test [8] were 89.8% and 108%, respectively.
Take `O=C(CCCCCCC(=O)Nc1ccccc1)NO`: the growth in test [1] was -12.6% (active); in test [2] it was 53.9%; in test [3] it was -22% (active); in test [4], -25.7% (active); in test [5] it was 9.87% (active); in test [6] it was 4.45% (active). For the same compound, the growth was 0.434% (active) in test [7] and 14.4% in test [8].
Consider `O=C(O)Cc1ccc(O)c(O)c1`, for which the growth in test [1] was 83.2%; in test [2], 88.3%; in test [3] it was 103%; in test [4], 103%; in test [5] it was 91%; in test [6], 105%. Besides, the values for the growth in test [7] and in test [8] were 92.2% and 98.6%, respectively.
For the compound `CS(=O)(=O)c1nccc(-c2c(-c3cccc(OCc4ccc(F)cc4)c3)nc3sccn23)n1`, the growth is 71.6% in test [1]; 41.7% in test [2]; 81.3% in test [3]; 48.4% in test [4]; 69.5% in test [5]; 46.4% in test [6]. Also, the growth is -16.3% (active) in test [7] and 38.9% in test [8].
As to `COc1cc(Cc2cc(-c3ccccc3)n[nH]c2=O)cc(OC)c1OC`, the growth in test [1] was 40.5%; in test [2], 54.1%; in test [3], 11%; in test [4] it was 33%; in test [5] it was 34.9%; in test [6] it was 16.3%. In addition, the values for the growth in test [7] and in test [8] were 79.1% and 48.8%, respectively.
For `Cc1c(C(N)=O)sc2c1c(=O)n(Cc1ccccc1)c1nnc(-c3ccc(Br)cc3)n21`, the growth in test [1] was 20.9%; in test [2] it was 22.6%; in test [3] it was 39%; in test [4], 33.1%; in test [5], 21.5%; in test [6], 12.4%. The figures for the growth in test [7] and in test [8] were 25% and 25.6%, respectively.
Turning to `O=c1cn[nH]c2ccc(Br)cc12`, the growth was 83% in test [1]; 105% in test [2]; 111% in test [3]; 103% in test [4]; 105% in test [5]; 97.8% in test [6]. The values for the growth in test [7] and in test [8] were 108% and 98.7%, respectively.
In the case of `COc1ccc(-c2cc(-c3ccc(Cl)cc3)nc(SCCCCCCC(=O)NO)n2)cc1OC`, the growth in test [1] was 36.1%; in test [2] it was 79.6%; in test [3], 69.1%; in test [4], 46.3%; in test [5] it was 24.6%; in test [6] it was 41.8%. The results for the growth in test [7] and in test [8] were 80.3% and 69.4%, respectively.
With `O=c1[nH]c(=O)n(C2C[C@H](O)[C@@H](CO)O2)cc1C(F)(F)F` (stereo not given in full), the growth in test [1] was 95.3%; in test [2] it was 105%; in test [3], 102%; in test [4], 114%; in test [5], 102%; in test [6] it was 106%. Besides, the growth was 108% in test [7] and 115% in test [8].
